Test results published in PubChem BioAssay (Tox21).
Records with an inconclusive call do not appear. Activity calls are given as the source filed them. Unless noted, the call rests on the fitted dose curve; in most records, active means well fitted curve in the direction sought with a large enough effect in the repeat runs; inconclusive means weak or mixed curves; inactive means no such curve, though single readings can be large; an effect the other way counts as inactive or inconclusive.

What was measured:
[1] = qHTS assay for small molecule agonists of the p53 signaling pathway (AID 651631; calls by dose curve; further: nearly all actives have a fitted effect of over 15% in size)
Method in brief: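 Fluorescence intensity from cleaved LiveBLAzer B/G substrate (2 h, room temperature) served as the signal. Beforehand, HCT-116 reporter cells bearing p53 response elements were treated 16 h at 37 °C with DMSO-dissolved compounds.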

[2] = qHTS assay for small molecules that induce genotoxicity in human embryonic kidney cells expressing luciferase-tagged ATAD5 (AID 651632); further: nearly all actives have a fitted effect of over 15% in size
Method in brief: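 Increased luciferase signal from ATAD5-tagged reporter cells indicates DNA-damage-driven ATAD5 induction. HEK293T cells are treated for 16 hr at 37C before detection with Amplite.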

[3] = qHTS assay for small molecule agonists of the p53 signaling pathway - cell viability (AID 651633; calls by dose curve;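 further: p53RE-bla HCT reporter cells with a stable beta-lactamase p53 reporter; series mostly up to about 83 µM; nearly all actives have a fitted effect of over 30% in size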)
Method in brief: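 p53RE-bla cells were treated with compound for 16 hours at 37 C. Cytotoxicity was then measured as CellTiter-Glo luminescence after 30 min at room temperature.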

[4] = qHTS assay for small molecules that induce genotoxicity in human embryonic kidney cells expressing luciferase-tagged ATAD5 - cell viability (AID 651634; calls by dose curve; further: nearly all actives have a fitted effect of over 25% in size)
Method in brief: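 Cytotoxicity counterscreen in HEK293T cells bearing an ATAD5-luciferase reporter: live-cell protease activity measured by CellTiter-Fluor fluorescence after 15.5 hr compound exposure.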

[5] = qHTS assay for small molecule disruptors of the mitochondrial membrane potential - cell viability (AID 720634; calls by dose curve;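 further: human HepG2 liver cancer cells; series mostly up to about 83 µM; nearly all actives have a fitted effect of over 20% in size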)
Method in brief: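 After overnight attachment at 37 C, HepG2 cells received compound or DMSO vehicle for 1 hr. Viability is then taken from ATP-driven luminescence following a 30 min room-temperature CellTiter-Glo step.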

[6] = qHTS assay to test for compound auto fluorescence at 590 nm (red) in HepG2 cells (AID 720674)
Method in brief: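 Fluorescence at 590 nm emission following 540 nm excitation was recorded from HepG2 wells one hour after compound transfer, with DMSO-only wells as vehicle and Rose Bengal sodium equivalency as the scale.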

[7] = qHTS assay to test for compound auto fluorescence at 535 nm (green) in HepG2 cells (AID 720675)
[8] = qHTS assay to test for compound auto fluorescence at 460 nm (blue) in HEK293 cells (AID 720678)
Method in brief: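 Triamterene serves as the blue fluorophore standard. Compound signal at 405/460 nm is read in HEK293 wells (2,000 cells, 10% dialyzed FBS) after overnight treatment at 37C.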

[9] = qHTS assay to test for compound auto fluorescence at 590 nm (red) in HEK293 cells (AID 720679)
Method in brief: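 We plated HEK293 cells in 10% dialyzed FBS medium, let them adhere for 4-5 hr, then added 23 nL compound. Overnight at 37C and 5% CO2 preceded fluorescence measurement at 540/590nm.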

[10] = qHTS assay to test for compound auto fluorescence at 535 nm (green) in HEK293 cells (AID 720680)
[11] = qHTS assay to test for compound auto fluorescence at 460 nm (blue) in HEK293 cell free culture (AID 720681)
Method in brief: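 Compounds were added to cell-free DMEM with 10% FBS and fluorescence read directly. The blue channel used 405 nm excitation and 460 nm emission, with triamterene as the reference fluorophore.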

[12] = qHTS assay to test for compound auto fluorescence at 535 nm (green) in HEK293 cell free culture (AID 720682)
Method in brief: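 Intrinsic compound fluorescence is measured in culture medium containing 10% FBS, with excitation at 485 nm and detection at 535 nm, referenced to fluorescein.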

[13] = qHTS assay to test for compound auto fluorescence at 590 nm (red) in HEK293 cell free culture (AID 720683)
Method in brief: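 Cell-free wells of DMEM with 10% FBS received compound, and intrinsic fluorescence was read at excitation/emission 540/590 nm. Values expressed as equivalence to Rose Bengal sodium.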

[14] = qHTS assay to test for compound auto fluorescence at 590 nm (red) in HepG2 cell free culture (AID 720684)
Method in brief: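 Compound was pinned into wells holding MEM with 10% FBS and no cells, and red fluorescence was read at Ex/Em 540/590 nm. Signal is expressed as auto fluorescence equivalency relative to Rose Bengal sodium.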

[15] = qHTS assay to test for compound auto fluorescence at 460 nm (blue) in HepG2 cell free culture (AID 720685)
Method in brief: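 Compound (23 nL) or DMSO pinned into cell-free MEM with 10% FBS; blue fluorescence read at 405/460 nm excitation/emission, expressed as auto-fluorescence equivalency to triamterene.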

[16] = qHTS assay to test for compound auto fluorescence at 535 nm (green) in HepG2 cell free culture (AID 720686)
[17] = qHTS assay to test for compound auto fluorescence at 460 nm (blue) in HepG2 cells (AID 720687)
Method in brief: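 HepG2 cells in MEM with 10% FBS, attached overnight at 37 C, were exposed to compound or DMSO for 1 hr at 37 C, 5% CO2. Blue fluorescence was read at 405/460 nm, with triamterene as reference fluorophore.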

[18] = target: Glucocorticoid receptor (Homo sapiens) (UniProt P04150); experiment: qHTS assay to identify small molecule agonists of the glucocorticoid receptor (GR) signaling pathway (AID 720691; active means well fitted activation curve with a large enough effect in the signal ratio in the repeat runs, not every such curve was filed as active; the % refers to the signal ratio; further: potency means the concentration at half of the fitted maximal effect)
Method in brief: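 Agonist mode in a HeLa line carrying a GRE-controlled beta-lactamase reporter. Compounds act for 18 h at 37 C before a 2 h room-temperature FRET substrate step and fluorescence reading.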

[19] = target: Glucocorticoid receptor (Homo sapiens) (UniProt P04150); experiment: qHTS assay to identify small molecule antagonists of the glucocorticoid receptor (GR) signaling pathway (AID 720692; active means well fitted inhibition curve with a large enough effect in the signal ratio in the repeat runs, not every such curve was filed as active; the % refers to the signal ratio)
Method in brief: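 Cells plated, rested 4 h at 37 C/5% CO2; compounds in DMSO pin-transferred; dexamethasone added to 5 nM final; 18 h at 37 C; B/G FRET substrate added, 2 h room temperature; fluorescence measured.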

[20] = qHTS assay for small molecule disruptors of the mitochondrial membrane potential (AID 720635)
Method in brief: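 HepG2 cells exposed to compound 1 hr at 37C, then Mito-MPS dye 30 min. Ratio read of aggregate (540/590 nm) versus monomer (490/535 nm) fluorescence.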
On the % scale 0 is the no-effect control and ±100 the full control effect.

Chain of Glucocorticoid receptor (Homo sapiens) (P04150 whole entry, looked up): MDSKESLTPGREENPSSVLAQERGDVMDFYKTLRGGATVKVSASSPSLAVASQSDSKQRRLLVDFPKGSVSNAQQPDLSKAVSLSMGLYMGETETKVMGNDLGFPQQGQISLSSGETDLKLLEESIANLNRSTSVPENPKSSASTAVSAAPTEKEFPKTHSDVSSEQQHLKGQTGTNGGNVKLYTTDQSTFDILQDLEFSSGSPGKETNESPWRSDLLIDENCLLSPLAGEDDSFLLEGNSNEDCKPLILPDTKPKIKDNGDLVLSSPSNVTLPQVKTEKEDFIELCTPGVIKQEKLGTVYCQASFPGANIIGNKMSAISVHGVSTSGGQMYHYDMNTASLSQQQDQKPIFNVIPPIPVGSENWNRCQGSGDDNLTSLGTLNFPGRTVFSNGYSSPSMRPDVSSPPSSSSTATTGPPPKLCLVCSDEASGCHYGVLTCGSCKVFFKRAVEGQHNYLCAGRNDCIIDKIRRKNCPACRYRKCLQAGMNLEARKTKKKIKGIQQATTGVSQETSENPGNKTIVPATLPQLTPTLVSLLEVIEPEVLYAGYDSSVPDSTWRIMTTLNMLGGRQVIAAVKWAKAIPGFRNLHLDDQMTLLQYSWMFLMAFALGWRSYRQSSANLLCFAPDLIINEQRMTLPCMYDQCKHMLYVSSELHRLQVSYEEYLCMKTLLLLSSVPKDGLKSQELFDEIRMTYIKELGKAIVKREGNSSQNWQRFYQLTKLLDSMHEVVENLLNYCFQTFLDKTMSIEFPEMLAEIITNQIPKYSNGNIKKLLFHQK

CSSc1ccoc1C
inactive: Potency [1] | Potency [2] | Potency [3] | Potency [4] | outcome [5] | outcome [6] | outcome [7] | Potency [8] | outcome [9] | outcome [10] | Potency [11] | outcome [12] | outcome [13] | outcome [14] | Potency [15] | outcome [16] | Potency [17] | Potency [18]

O=c1[nH][nH]c(=O)c2cc([N+](=O)[O-])ccc12
inactive: Potency [1] | Potency [2] | Potency [3] | Potency [4] | outcome [5] | outcome [6] | outcome [7] | Potency [8] | outcome [9] | outcome [10] | Potency [11] | outcome [12] | outcome [13] | outcome [14] | Potency [15] | outcome [16] | Potency [17] | Potency [18] | Potency [19]

CCOCCC(=O)OCC
inactive: Potency [1] | Potency [2] | Potency [3] | Potency [4] | outcome [5] | outcome [6] | outcome [7] | Potency [8] | outcome [9] | outcome [10] | Potency [11] | outcome [12] | outcome [13] | outcome [14] | Potency [15] | outcome [16]

CCCCCCC(O)CCOC(C)=O (configuration not stated)
inactive: Potency [1] | Potency [2] | Potency [3] | Potency [4] | outcome [5] | outcome [6] | outcome [7] | Potency [8] | outcome [9] | outcome [10] | Potency [11] | outcome [12] | outcome [13] | outcome [14] | Potency [15] | outcome [16] | Potency [17]

C=CC(=O)NC(C)C
inactive: Potency [1] | Potency [2] | Potency [3] | Potency [4] | outcome [5] | outcome [6] | outcome [7] | Potency [8] | outcome [9] | outcome [10] | Potency [11] | outcome [12] | outcome [13] | outcome [14] | Potency [15] | outcome [16] | Potency [17] | Potency [18] | Potency [19]

Cc1ccc(NC(=O)N(C)C)cc1NC(=O)N(C)C
inactive: Potency [1] | Potency [2] | Potency [3] | Potency [4] | outcome [5] | outcome [6] | outcome [7] | Potency [8] | outcome [9] | outcome [10] | Potency [11] | outcome [12] | outcome [13] | outcome [14] | Potency [15] | outcome [16] | Potency [17] | Potency [18] | Potency [19]

CCN(CC)C(=O)N1CCN(C)CC1
active: Potency [18] 10.2 µM
inactive: Potency [1] | Potency [2] | Potency [3] | Potency [4] | outcome [5] | fluorescence, relative to Rose Bengal [6] 0.12% [at 18.6 µM] | fluorescence, % of fluorescein control [7] -0.0715% [at 18.6 µM] | fluorescence, % of triamterene [8] -0.217% [at 18.6 µM] | fluorescence, % of fluorescent control [9] 0.0039% [at 18.6 µM] | fluorescence, % of fluorescein [10] -0.0466% [at 18.6 µM] | fluorescence, % of fluorescent control [11] 0.0671% [at 18.6 µM] | activity change [12] -0.0353% [at 18.6 µM] | fluorescence, % of fluorescent control [13] 0.461% [at 18.6 µM] | fluorescence, % of Rose Bengal [14] 0.0189% [at 18.6 µM] | fluorescence, % of fluorescent control [15] -0.0488% [at 18.6 µM] | fluorescence, % of fluorescein control [16] -0.0623% [at 18.6 µM] | fluorescence, % of fluorescent control [17] 0.0195% [at 18.6 µM]

CC1CCc2nccnc21 (configuration not stated)
inactive: Potency [1] | Potency [2] | Potency [3] | Potency [4] | outcome [5] | Potency [20] | outcome [6] | outcome [7] | Potency [8] | outcome [9] | outcome [10] | Potency [11] | outcome [13] | outcome [14] | outcome [16] | Potency [17]
